Test results as given in PubChem BioAssay AID651598 (Sanford-Burnham Center for Chemical Genomics, 2012).
Where “and” joins values, the source holds several entries; their conditions need not be identical. Identical values can stand only once.

target: Apelin receptor (Homo sapiens) (UniProt P35414); assay: apelin receptor (APJ) antagonists, SAR follow-up, counter-screen for CXCR6 antagonist project, cell-based, beta-arrestin, DiscoveRx, panel, CHO-K1 (AID 651598); details: CHO-K1 PathHunter beta-arrestin luminescence, antagonist mode; run 5, at 80 µM (top of the series)
Sequence (P35414 whole entry, looked up): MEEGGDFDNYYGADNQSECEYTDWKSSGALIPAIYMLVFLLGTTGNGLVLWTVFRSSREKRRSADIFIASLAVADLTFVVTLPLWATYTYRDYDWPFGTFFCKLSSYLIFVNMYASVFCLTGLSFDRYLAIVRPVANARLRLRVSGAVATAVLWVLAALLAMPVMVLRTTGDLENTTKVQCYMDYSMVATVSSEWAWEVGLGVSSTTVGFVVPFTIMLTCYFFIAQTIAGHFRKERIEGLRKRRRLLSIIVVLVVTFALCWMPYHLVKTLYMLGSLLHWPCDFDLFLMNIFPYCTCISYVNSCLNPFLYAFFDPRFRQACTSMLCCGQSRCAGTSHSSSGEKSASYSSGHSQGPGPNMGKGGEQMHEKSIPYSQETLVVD

Row | Structure (SMILES) | inhibition
1 | COc1cc(C(=O)NC2CCN(CC(=O)Nc3ccccc3)CC2)cc(OC)c1OC | -5.74%
2 | COc1cc(C(=O)NC2CC3CCC(C2)N3CC(=O)Nc2ccccc2)cc(OC)c1OC (stereo not drawn) | -14.1% and -9.09%
3 | COc1cc(C(=O)NC2CC3CCCC(C2)N3CC(=O)Nc2ccccc2)cc(OC)c1OC (stereo not drawn) | 11% and 14.6% and 16%
